Measurements: PubChem BioAssay (NCI)
The panel holds about 79,000 compounds, 15% with a hit somewhere; the sample as a whole holds those more often. Cut-off read from the data, not from the text of the source: active = growth inhibition above about 70%; inactive = the rest.

What was measured:
[1] = NCI Yeast Anticancer Drug Screen. Data for the rad50 strain (AID 155);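 note: 0% = growth of vehicle-only cultures of the same strain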; conditions: S. cerevisiae rad50 strain growth inhibition; at 50.0 µM; active compounds read high
Outline: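 Yeast carrying a defined DNA repair defect were exposed to test compounds, and growth was compared with vehicle-treated controls to give percent inhibition.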

[2] = NCI Yeast Anticancer Drug Screen. Data for the sgs1 mgt1 strain (AID 161);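 note: 0% = growth of cultures given vehicle only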; conditions: S. cerevisiae sgs1 mgt1 strain, at 50.0 µM, active compounds read high
Outline: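 Mutant yeast exposed to compound; growth scored against vehicle-only wells.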

[3] = NCI Yeast Anticancer Drug Screen. Data for the cln2 rad14 strain (AID 165);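 note: 0% = growth equal to vehicle treated cultures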; conditions: S. cerevisiae cln2 rad14 strain, at 50.0 µM, active compounds read high
Outline: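 Test compounds were added to cln2 rad14 yeast cultures; inhibition of growth was then determined by comparison with vehicle treatment.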

[4] = NCI Yeast Anticancer Drug Screen. Data for the bub3 strain (AID 167); conditions: S. cerevisiae bub3 mutant strain, at 50.0 µM, active compounds read high
Outline: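 Compounds were applied to a genetically altered yeast strain carrying a cell-cycle control defect. Growth inhibition was scored against vehicle-treated controls.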

[5] = NCI Yeast Anticancer Drug Screen. Data for the mlh1 rad18 strain (AID 175); conditions: S. cerevisiae mlh1 rad18 strain growth inhibition; at 50.0 µM; active compounds read high
Outline: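 Inhibition values reflect reduced growth of mutant yeast versus vehicle-treated controls following compound exposure; the mutations affect DNA damage repair.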

[6] = NCI Yeast Anticancer Drug Screen. Data for the mec2-1 strain (AID 157); conditions: S. cerevisiae mec2-1 strain, at 50.0 µM, active compounds read high
Outline: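 Each compound was tested on mec2-1 yeast, a strain altered in DNA damage repair or cell cycle control. Growth inhibition is reported relative to vehicle.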

Measured: growth inhibition

Nc1cc2ccccc2c(O)c1O
inactive: [1] 32.1% | [2] 39.1% | [3] 20.7% | [4] 38% | [5] 14.2%

Cc1ccc(NC(=S)N2CCOCC2)cc1C
inactive: [1] 0.55% | [2] 29.6% | [3] 8.35% | [4] 4.2% | [5] -1.55%

O=C(O)c1cccc(-n2ncc(Cl)c(Cl)c2=O)c1
inactive: [1] 8.4% | [2] 19.2% | [3] 19% | [4] 21.4% | [5] 19.6%

O=C(c1ccccc1O)N1CCCC1
inactive: [1] 19.6% | [2] 19.9% | [3] 14.8% | [4] 2.15% | [5] 10.8%

CC(=O)c1cccc(N(C)S(=O)(=O)c2ccc(C)cc2)c1
inactive: [1] 47.6% | [2] 21.8% | [3] -31.2% | [4] 45.1% | [5] 37.9%

CCCCCC/C=C\CCCCCCCCCc1cc(O)cc(OC)c1O
inactive: [1] -8.55% | [2] -5.65% | [3] -9.8% | [4] -33.2% | [5] 13.2%

NC(=S)N/N=C/c1ccc(OC(=O)COc2ccc(Cl)cc2)cn1
inactive: [1] 5.65% | [2] 31.4% | [4] 4.2% | [5] 9.5%

Nc1cc(F)ccc1[N+](=O)[O-]
inactive: [6] -0.1% | [2] -18.1% | [3] -26.2% | [4] -8.75%

CC(=O)c1cccs1
inactive: [1] -9.65% | [2] 15.1% | [3] -20.1% | [4] -3.35% | [5] 6.7%

CC(=O)Nc1ccc(O)c(C)c1
inactive: [1] 10.8% | [2] -25.8% | [3] -21.8% | [4] -14.8% | [5] -1.1%

Oc1ccc2ccccc2c1CN1CCOCC1
inactive: [1] 26.9% | [2] 32.9% | [3] 27.9% | [4] 15.1% | [5] 19%

C/C(=N\N=C(/C)c1cccc([N+](=O)[O-])c1)c1cccc([N+](=O)[O-])c1
inactive: [6] -21% | [2] 17.5% | [3] -10.3% | [4] 16.4%

Nc1ncnc(Nc2ccccc2)n1
inactive: [6] -28.1% | [2] -4.1% | [3] 15.1% | [4] -5.8% | [5] 7.1%

C/C(O)=C(/C=N\C(=S)Nc1ccc(S(=O)(=O)Nc2nccs2)cc1)C(=O)Nc1ccccc1C
inactive: [6] 8.1% | [2] 15.3% | [3] 32.8% | [4] 7.65% | [5] -18.8%

CS(=O)CC(=N\O)/C(CS(C)=O)=N\O (stereo not given)
inactive: [6] -4.45% | [2] 4.5% | [3] -8.85% | [4] -2.8% | [5] 9.2%

CC(=O)NNC(=S)N/C=C/c1c(C)ccc([N+](=O)[O-])c1[N+](=O)[O-]
inactive: [6] -35% | [2] -28.4% | [3] -31.9% | [4] -36% | [5] -2.8%

Cc1ccc(C2CCCCC2)cc1Br
inactive: [6] 4.25% | [2] 4.4% | [3] 3.15% | [4] 9.45% | [5] 28.3%

O=C1C=CC(=O)C2=C1CCCC2
inactive: [6] 10.9% | [2] 10.3% | [3] -9.75% | [4] -20.2% | [5] 26.9%

C=CC(C)(C)n1cc(C2=C(O)C(=O)C(c3cn(C(C)(C)C=C)c4ccccc34)=C(O)C2=O)c2ccccc21
inactive: [6] -26.6% | [4] -18.8% | [5] -13.4%

CC1CN(CCO)CC(C)O1 (stereo not given)
inactive: [6] -26.8% | [2] 4.05% | [4] -1.15% | [5] -10.2%

CCOP(=O)(NC(c1ccccc1)c1ccccc1)OCC
inactive: [6] -15.2% | [2] 30.6% | [3] 5.55% | [4] 25.1% | [5] 28.8%

CC(C)OCC(CCl)OC(=O)Nc1ccccc1 (stereo not given)
inactive: [6] 11.2% | [2] 27.4% | [3] -29.1% | [4] 35.1% | [5] 31.7%

C#CCSc1nnnn1-c1ccccc1
inactive: [6] -19.9% | [2] 22.2% | [3] 19.4% | [4] 15.8% | [5] 12.4%

CC(C)(CC(=O)O)CC(=O)O
inactive: [6] 1.15% | [2] 0% | [3] 23.8% | [4] 16.1% | [5] 14.8%

NNc1ncccn1
inactive: [6] -1.15% | [2] 31.4% | [3] -3.35% | [4] -10% | [5] -0.75%

NCC(O)C(O)C(O)C(O)CO (stereo not given)
inactive: [6] 6.8% | [2] 15.1% | [3] 23.2% | [5] 0.95%

CC(C)=CCC[C@@H](C)[C@H]1CC[C@@]2(C)C3=C(CC[C@]12C)[C@@]1(C)CC[C@H](O)C(C)(C)[C@@H]1CC3
inactive: [6] -24.8% | [2] 21.8% | [3] 9.85% | [4] 11.7% | [5] -7.3%

CN(CCCN(C)CCC1CCCCC1)CCC1CCCCC1
inactive: [6] -1.05% | [2] 0.1% | [3] 54.8% | [4] 2.15% | [5] 7.7%

C1CCc2onc(-c3noc4c3CCCCC4)c2CC1
inactive: [6] -15.8% | [2] -19.1% | [3] -1.1% | [4] -21.4% | [5] 2.8%

S=c1nc(-c2ccccn2)c(-c2ccccn2)n[nH]1
inactive: [6] -9.05% | [2] -1.2% | [3] 11% | [4] -21.8% | [5] -53.7%

CCC(C)c1c(N)n(S(=O)(=O)c2ccc(C)cc2)oc1=O (stereo not given)
inactive: [6] 6.8% | [3] -25% | [5] -3.45%

C=CCC(OC(C)=O)c1ccc(C(C)C)cc1 (stereo not given)
inactive: [6] 0.9% | [2] -23.4% | [3] -55.1% | [4] -0.5% | [5] 5.45%

C[n+]1cc2cc3c(cc2c2ccccc21)OCO3
inactive: [6] 35% | [2] 30% | [3] 13.1% | [4] 26.9% | [5] 39.5%

COC1C(=O)CCC2(CO2)C1(O)C1(C)OC1CCC(C)C (stereo not given)
inactive: [6] -42.4% | [2] -18.5% | [3] -3.85% | [4] -16.1% | [5] -4.55%

O=S(=O)(O)c1cccc2cccnc12
inactive: [6] 1.95% | [2] 7% | [5] -0.5%

C=CCC(O)C=C (stereo not given)
inactive: [6] -14.9% | [2] 5.4% | [3] -0.8% | [4] -5.35% | [5] 12.4%

CSCCC(NC(=O)C(Cl)Cl)C(=O)O (stereo not given)
inactive: [6] -3% | [2] -4.1% | [3] -49% | [4] 17% | [5] 3.4%

Clc1ccc(C(SCc2ccccc2)SCc2ccccc2)cc1
inactive: [6] -46.8% | [2] -15.6% | [3] -17.6% | [4] -10% | [5] -20.1%

CC(CO)(CO)C(=O)O
inactive: [2] -11.6% | [3] 21.3% | [4] -14%

OC(CCN1CCCCC1)(c1ccccc1)c1ccccc1
inactive: [2] -41.5% | [3] 16.4% | [4] -20.2%

CC(=O)Nc1ncc(S(=O)(=O)c2ccc([N+](=O)[O-])cc2)s1
inactive: [6] -57.5% | [2] -17.1% | [3] -7.55% | [4] -41.2% | [5] -32.1%

COc1ccc2c(ccc[n+]2C)c1
inactive: [6] 30.9% | [2] 3.65% | [3] 19.2% | [4] -15.7% | [5] -25.4%

O=C(N/N=C\c1ccc(Cl)cc1Cl)c1ccncc1
inactive: [6] 6.85% | [2] 5.15% | [3] 19.2% | [4] -7% | [5] 3.5%

COc1cc(N)c2ncccc2c1Cl
inactive: [6] 3.55% | [2] 24.4% | [3] -0.05% | [4] -7.3% | [5] 30.4%

Cc1ccc(C(C)C)c(OCC(=O)O)c1
inactive: [6] 12% | [2] 24.2% | [3] 8.65% | [4] -6.85% | [5] 25.6%

COc1cc(OC)c(NC(=O)C(Sc2nc(C)cc(C)c2C#N)c2ccccc2)cc1Cl (stereo not given)
inactive: [6] -19.9% | [2] -4.95% | [3] 22.2% | [4] 1.6% | [5] 5.9%

CCCc1cccc(CCC)c1NC(=O)Nc1cc(Cl)cc(Cl)c1
inactive: [6] 19.9% | [2] 47.5% | [3] 37% | [4] 44% | [5] 23.6%

CC(=O)N(C(C)=O)c1ccc(C)cc1
inactive: [6] -18.9% | [2] -14.7% | [3] -9.75% | [4] -11.2% | [5] -13.9%

COC1CC(OC(=O)c2ccc([N+](=O)[O-])cc2)C(COC(=O)c2ccc([N+](=O)[O-])cc2)O1 (stereo not given)
inactive: [6] 20.8% | [2] 1.9% | [3] -1.1% | [4] -0.7% | [5] 36.1%
